# Compound activity deposited in PubChem by National Center for Advancing Translational Sciences (NCATS).
# Most compounds without a hit are left out; they make up all but 3.8% or so of the library.
# A549 tox – counter-screen for Nrf2 inhibitors: cytotoxicity in A549 cells; A549 ARE-Fluc cells, CellTiter-Fluor viability, 18-24 h; Potency, µM (highest dose often 46 µM), without a hit: at the highest dose activity change, negative = cytotoxicity, hits mostly inhibitors; actives 0.16% (n = 390,000); AID 504648; also: % is scaled to controls: 0 for no effect and ±100 for the full control effect
#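 Cytotoxicity counterscreen: CellTiter-Fluor fluorescence was measured in A549 ARE_Fluc cells after 18-24 h of compound exposure in a concentration series. The subsequent BugLite luminescent read reports ARE-luciferase activity.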
# Nrf2 inh – inhibitors of Nrf2 signaling; A549 ARE-Fluc reporter, luciferase luminescence, 18-24 h; Potency, µM (titrated, usually from 46 µM), for inactives: top-dose activity change, negative = inhibition, usual class: inhibitors; actives 2.1% (n = 360,000); also: % is scaled to controls: 0 for no effect and ±100 for the full control effect; nearly all actives have a fitted effect of over 60% in size
#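 Cells were seeded and rested 2 h, then exposed to compounds for 18-24 h. CellTiter-Fluor was read first as a viability measure. BugLite was added 15 min before the final luminescent read of ARE-luciferase activity in A549 cells.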
# HepG2 tox-1 – HepG2 cytotoxicity, counter-screen for TGF-b inhibitors; Potency, µM (highest dose often 46.1 µM), without a hit: top-dose activity change, negative = cytotoxicity, usual class: cytotoxic; HepG2 CAGA-GFP viability, ATP luminescence, 18 h; actives 0.76% (n = 410,000)
#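 HepG2 CAGA-GFP cells (1000/well, DMEM with 1% FBS) received compound, then TGF-beta at 500 pg/mL final, and were incubated 18 hours at 37 degrees C. Viability was read by CellTiter-Glo luminescence. Media-only wells were set as complete cell-killing and DMSO as no toxicity.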
# ATXN viability – viability counter-screen for ATXN expression inhibitors; S2 cells (HEK-293 line with an ATXN2-luciferase reporter) viability, CellTiter-Fluor protease fluorescence, 24 h; Potency, µM (titrated, usually from 56.7 µM), actives largely listed as cytotoxic; actives 0.49% (n = 400,000); AID 651635; also: nearly all actives have a fitted effect of over 40% in size
# ATXN2 expr inh – ATXN2 expression inhibition; HEK-293 ATXN2-luciferase reporter, luminescence, 24 h; Potency, µM (doses to about 57 µM), inactives show at the highest dose activity change, negative = inhibition, hits mostly inhibitors; actives 0.72% (n = 360,000); AID 1745845; also: % is scaled to controls: 0 for no effect and ±100 for the full control effect; nearly all actives have a fitted effect of over 55% in size
#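 qHTS (up to 57 uM final) was run with 24 h compound exposure of reporter cells at 37 °C. Each well was multiplexed: SteadyGlo luminescence measured ATXN2-luciferase expression after a fluorogenic Gly-Phe-AFC viability readout (25 uM final).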
# TGFb SMAD3 inh – TGF-b pathway inhibition; HepG2 CAGA-GFP TGF-b/SMAD3 reporter, GFP fluorescence, 18 h; TGF-beta stimulated, 500 pg/mL final; Potency, µM (doses to about 46.1 µM), for inactives: top-dose activity, negative = inhibition, usual class: inhibitors; actives 1.2% (n = 410,000); also: % is scaled to controls: 0 for no effect and ±100 for the full control effect; nearly all actives have a fitted effect of over 65% in size
#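 Read-out: total well GFP (ex488/em500-530) summed from mean per-cell fluorescence. Cells: HEPG2 CAGA-GFP, 1% FBS DMEM, 18 h at 37 degrees C with 500 pg/mL final TGF-beta. Unstimulated wells served as the full-inhibition control; stimulated DMSO wells = 0%.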
# TGFb CAGA inh – TGF-b pathway inhibition, cherry-pick retest | shares compounds with TGFb SMAD3 inh | Potency, µM (top dose mostly 46.1 µM), for inactives: at the highest dose activity, negative = inhibition, most hits filed as inhibitors | AID 720534 | actives 63% (n = 1,600) | HepG2 CAGA-GFP TGF-b reporter, GFP fluorescence, 18 h; cells stimulated with TGF-beta, 500 pg/mL; also: % is scaled to controls: 0 for no effect and ±100 for the full control effect; nearly all actives have a fitted effect of over 65% in size
# HepG2 tox-2 – HepG2 cytotoxicity, TGF-b inhibitor counterscreen; Potency, µM (series often up to 46.1 µM), for the others: at the top dose activity, negative = cytotoxicity, actives largely listed as inhibitors; actives 27% (n = 1,600); shares compounds with TGFb SMAD3 inh; HepG2 CAGA-GFP viability, ATP luminescence, 18 h; cells stimulated with TGF-beta, 500 pg/mL; also: % is scaled to controls: 0 for no effect and ±100 for the full control effect; nearly all actives have a fitted effect of over 70% in size
# TGFb CCL64 inh – orthogonal confirmation of TGF-b inhibitors in CCL64 cells; Potency, µM (doses to about 46.1 µM), for inactives: at the highest dose activity, negative = inhibition, actives largely listed as inhibitors; actives 41% (n = 1,600); shares compounds with TGFb SMAD3 inh; CCL64 CAGA-GFP reporter, TGF-b stimulated, GFP fluorescence, 18 h; also: nearly all actives have a fitted effect of over 65% in size
# TGFb COP inh – TGF-b inhibition validated with COP promoter | shares compounds with TGFb SMAD3 inh | HepG2 COP-GFP TGF-b reporter, GFP fluorescence, 18 h; cells stimulated by added recombinant TGF-beta | Potency, µM (top dose mostly 46.1 µM), for the others: top-dose activity, negative = inhibition, actives largely listed as inhibitors | actives 3% (n = 1,600); also: nearly all actives have a fitted effect of over 70% in size
# * hit, by the source's call; i = inactive; ? = inconclusive; nt = not tested or not shown; ! = a repeat was not active; [ ] = another dose, or the depositor's remark. Calls follow the shape of the dose curve; as a rule, active = well fitted curve in the direction sought with a large enough effect; inconclusive = small, poorly fitted or top-dose-only effect, or another doubt; inactive = no such curve, though single readings can be large; an effect the other way counts as inactive or inconclusive. Potency is read from the fitted curve at half-maximal effect.
SMILES,A549 tox,Nrf2 inh,HepG2 tox-1,ATXN viability,ATXN2 expr inh,TGFb SMAD3 inh,TGFb CAGA inh,HepG2 tox-2,TGFb CCL64 inh,TGFb COP inh
Cc1cc(N2CCOCC2)nc(NCc2ccccc2)n1,?,-20.1%,0.8%,i,-17.6%,10µM*,14.6µM*,-23.7%,?,1.4%
Cc1ccc(SC[C@H](C)CN2CC[C@H](C(C)(C)C)CCC2=O)cc1,-0.3%,-17.0%,11.2µM*!,i,-19.4%,10µM*,?,?,20.6µM*,26.9%
COc1cc(C=CC(=O)c2ccccc2)cc(OC)c1OC,nt,nt,-92.6%,i,?,10µM*,18.4µM*,?,16.4µM*,36.5%
CCOC(=O)c1c(NC(NC(C)=O)C(Cl)(Cl)Cl)sc2c1CCCC2 (stereo not given),-0.3%,?,-36.2%,i,4.0%,?,nt,nt,nt,nt
Cn1ncc(Cl)c1C(=O)N1CCC(Cc2ccccc2)CC1,6.1%,2.0%,2.7%,i,59.3%,-28.1%,nt,nt,nt,nt
CCNC(=O)N1C[C@H]2CON(C)[C@H]2C[C@H]1c1ccccc1Br,nt,nt,12.9%,i,9.1%,21.9%,nt,nt,nt,nt
COc1ccc(/C=C/C(=O)c2ccc([N+](=O)[O-])o2)cc1OC,?,-17.6%,11.2µM*,?,8.91µM*,2.51µM*,2.91µM*,4.61µM*,2.06µM*,0.5%
Cc1ccccc1CCNC(=O)c1ccc(Cl)c(S(=O)(=O)N2CC(C)OC(C)C2)c1 (stereo not given),-5.0%,5.17µM*,4.0%,?,-35.1%,10µM*,16.4µM*,?,?,3.3%
CCc1ccc(CNC(=O)c2ccc3c(c2)nc2n3CCOC2)cc1,1.4%,nt,-5.1%,nt,nt,25.6%,nt,nt,nt,nt
COc1ccc(OC)c(S(=O)(=O)N/N=C(/C)c2ccc3c(c2)OCO3)c1,-8.8%,-3.2%,0.1%,i,3.8%,0.0%,nt,nt,nt,nt
CCOc1ccc(CCN2C(=S)N([C@@H](CC(C)C)CN3CCCC3CN3C(=S)NC[C@@H]3Cc3ccc(O)cc3)C[C@@H]2Cc2ccc(O)cc2)cc1 (stereo not given in full),-10.0%,?,12.6µM*,?,?,7.08µM*,20.6µM*,?,13µM*,52.9%
CCCCCCCN(c1ccccc1)[C@@H]1C[C@H]2CCCC(=O)N3CC[C@@H](C1)[C@@H]23,?,?,11.2µM*,nt,?,10µM*,?,?,20.6µM*,20.6µM*
Cc1c(C(=O)Nc2nonc2-c2ccc(F)cc2)oc2ccc(F)cc12,?,?,-27.8%,?,28.2µM*,11.2µM*,13µM*,?,?,55.8%
COc1cccc(CN2CCC3(CCC(CNC(=O)c4cc(C)nn4C)O3)CC2)c1OC (stereo not given),nt,nt,nt,i,nt,nt,nt,nt,nt,nt
O=C(c1ccc(F)cc1)c1ccc(-c2ccc(F)cc2)nc1,-2.2%,12.2%,2.4%,i,27.4%,4.4%,nt,nt,nt,nt
O=S(=O)(Nc1cccc2ccccc12)c1ccccc1,-5.9%,16.5%,-2.4%,i,8.3%,7.5%,nt,nt,nt,nt
CCOC(=O)c1cc(-c2ccccc2)n(CCCC(=O)Nc2ccc(CC)cc2)c1C,-16.9%,nt,-41.2%,nt,nt,?,nt,nt,nt,nt
CSc1ccc(CNC(=O)C(C)n2nc(C)c3c(C)n(-c4ccccc4)nc3c2=O)cc1 (stereo not given),7.4%,-15.7%,-23.6%,?,-19.7%,?,nt,nt,nt,nt
COc1ccc(OC)c(S(=O)(=O)NC2CC(=O)N(c3cccc(F)c3)C2)c1 (stereo not given),-1.9%,14.0%,6.1%,i,6.4%,0.7%,nt,nt,nt,nt
CN(Cc1ccccc1)C(=O)c1ccc2sc([C@H]3C[C@H](O)[C@@H](CO)O3)nc2c1,nt,nt,29.4%,i,4.5%,20.7%,nt,nt,nt,nt
O=C(NCCCCCCNC(=O)c1ccccc1O)c1ccccc1O,-6.1%,-0.7%,-35.2%,i,-19.8%,8.91µM*,?,?,?,10.6%
CCN(CC)S(=O)(=O)c1ccc2oc(SCC(=O)Nc3cc(C)on3)nc2c1,-10.0%,?,-13.8%,i,?,10µM*,?,?,-25.9%,16.6%
COc1cccc(OCC(=O)Nc2ccncc2)c1,0.6%,?,-2.6%,i,-9.2%,-12.3%,nt,nt,nt,nt
CCCCc1ccc(NC(=S)N2CCCC2)cc1,8.4%,2.7%,-11.2%,i,-5.8%,?,nt,nt,nt,nt
COc1ccc(CCC(=O)NCc2ccc3c(c2)CCN3C(=O)c2ccccc2)cc1,2.1%,nt,2.6%,nt,nt,28.2%,nt,nt,nt,nt
O=C(c1ccc(Br)cc1)N(Cc1nc2ccccc2c(=O)[nH]1)C1CCCC1,-3.2%,?,-13.3%,i,-33.4%,11.2µM*,23.1µM*,-24.7%,-9.6%,19.4%
CN(C)CCNC(=O)C(c1ccccc1)c1ccccc1,0.0%,0.0%,-2.4%,i,nt,-10.8%,nt,nt,nt,nt
Nc1cc2nn(-c3ccccc3)nc2cc1Cl,0.8%,?,-45.4%,i,62.7%[11.3 µM],2.24µM*,3.26µM*,1.84µM*,16.1%,68.7%
